Test results: the supplement of paper PMC11417369
Whole data set: some 25,000 sequences, median “ln(normalized median fluorescence intensity)” near 9.3, cut for the highest 2% near 10. Only a selection was taken, and the highest values are over-represented in it overall.

Each sequence was assayed on PF3D7_0420300 AP2 domain 1 (GST-tagged) (assay: gcPBM binding intensity (ln(normalized median fluorescence intensity)); higher = stronger DNA binding).
Summary of the method: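 An Agilent 4 × 180k array of primer-extended double-stranded 36-bp intergenic genomic probes, with negative controls, was incubated for 1 h with GST-tagged P. falciparum DNA-binding domains expressed in E. coli. Alexa488 anti-GST antibody detected bound protein, scanned at 488 nm. Binding intensity is the highest Masliner-normalised natural-log median intensity across replicate spots of either probe orientation.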

Row | Sequence | gcPBM binding intensity (ln)
1 | ATTTATGAAAAATGTACACACATCAAATGCTTATAT [CACACA_site4068] | 9.42
2 | TAAAATATGGAAATCACACATTTATTAAAATATATA [CACACA_site4623] | 9.13
3 | AAAAAAAAAACATACACACACACAAATATTTATATA [CACACA_site437] | 10.1
4 | AAAATATAATATAATGCACACATAAAACAAAAAAAA [CACACA_site8989] | 9.74
5 | TATTGCCCTGGACACACACACATATATATATATATA [CACACA_site5389] | 9.88
6 | TAATAAATAAATGACACACACACACGCAAAAAAAAA [CACACA_site7275] | 10.1
7 | GTATAATAGAAACACACACACACACCCAAAAAAAAA [CACACA_site2010] | 10.3
8 | TAAATAAATTTATACACACACACACGGATATAAATA [CACACA_site6532] | 10.1
9 | TATTAATACAGACACACACACACACCCAATAAAATA [CACACA_site243] | 10.1
10 | TTCTTAAATGTAAATGTATATGTATTAAAAAGAGAA [TGCATGCA_negctrl_site597] | 9.1
11 | AAAAAAAATAAACACACACACATACCCATAAATATA [CACACA_site5980] | 10.1
12 | AGGAGACTTAAAAAAAGTACAAAAAAAAAAAAAAGC [XGTACX_site1576] | 9.65
13 | AAAGAAATAAGGTGCACACATATACAGATATATATA [CACACA_site4399] | 9.66
14 | ATTGGACTATAAATAGGTACACATATATATATATAT [XGTACX_site7562] | 9.59
15 | TATATATAAAAATATACACACACAAATGTATATATA [CACACA_site7956] | 9.54
16 | TGGATGTTAATATAGTGTACATTTATAAGTCAGTAT [XGTACX_site2949] | 9.45
17 | AATTTAAAAGAAAAAGAAAAATAATAAACAGAAGCA [XGTACX_negctrl_site503] | 9.68
18 | TCATTTCACAGACACACACACACAATATATTTCCTT [CACACA_site9295] | 10.2
19 | CATACATACAAACACACACACACACCCATATATATA [CACACA_site2918] | 10.4
20 | TTTTATGAAAAGTATTGTACGTATAATTTATATGTA [XGTACX_site1639] | 9.04
21 | AAAAACTATTGTAGGACACACAAAATTCCAATTTTA [CACACA_site1701] | 9.41
22 | AATGTGTAGACACGCACACACAAAAAAATATTTATA [CACACA_site7384] | 9.6
23 | TGCAACAAAATAAACACACACACACTAACACAAAAA [CACACA_site7567] | 10.1
24 | CACATATATACACATACACACACACCCATACACCCA [CACACA_site8505] | 10.2
25 | TGTATCCACATATGTACACACATATATCTGTATATG [CACACA_site5668] | 9.51

Row | Sequence | gcPBM binding intensity (ln)
26 | AGTATTCACTTAATATGTACATATTTATTATAAGAG [XGTACX_site3434] | 9.11
27 | TTAAAATATACATAAACACACACAAAACGTTTAAGA [CACACA_site8267] | 9.9
28 | ATTAATATATTATCATGTACACAAAAATAATTTTAT [XGTACX_site7257] | 9.13
29 | CATACATACAAACACACACACACACCGATATATATA [CACACA_site8952] | 10.3
30 | TATATATTTCATAATACACACGAAAAAAAAAAAAAA [CACACA_site8972] | 9.31
31 | TTTTATAATTTATCTAAAAAAAAATAAAATAAAATG [TGCATGCA_negctrl_site429] | 8.67
32 | AATAAATATATATACACACCCATATATATATATATA [CACACA_site2595] | 9.43
33 | TATTCCCCCAAACACACACACACACCCACATACCAC [CACACA_site2304] | 10.3
34 | TACATAAATTAAAACACACACACACCCAAAAAAAAA [CACACA_site2261] | 10.1
35 | AGCACAAGCACAAGCACACATTTATATATAAATACA [CACACA_site4642] | 9.42
36 | ATGTTATAAAATATATGTACATATTTATATAAAATA [XGTACX_site5766] | 9.14
37 | CTATTTCATAAACACACACACACAAACAAACATATA [CACACA_site8234] | 10.4
38 | AGAGTATATAAAGTAACACACAATAAAATAAAATAA [CACACA_site2328] | 9.82
39 | TTTTTTTTAATATTTTACATTGTCTGTTAACAAATA [CACACA_negctrl_site599] | 9.14
40 | TTTTTTATAGTACATTACCAAAAAAAAAAAAAAAAA [GTGCAC_negctrl_site549] | 8.32
41 | CTTAAATTTTTAAATACACACATACACCCATACACA [CACACA_site4461] | 9.64
42 | TCTAATGATATATACACACACATATAGATTTATATA [CACACA_site7044] | 9.64
43 | TTATTAACCTAAATTAGTACATATAATATAAAAAAT [XGTACX_site8661] | 9.18
44 | TACCCTGATCGGCATGCATGTAAGTAACAAATATAT [TGCATGCA_site153] | 9.22
45 | TATATATTTATTTATAGTACACTATTTATGAAAACC [XGTACX_site3062] | 9.1
46 | GGACATTTTTATAAGGTGCACGGTTTTGATATTACT [GTGCAC_site9892] | 9.46
47 | AAAAAAAAAAAACACACACACACACTAGTACATACA [CACACA_site4551] | 10.2
48 | AATTAAAAAAAATACACACACACATACACATATATA [CACACA_site3298] | 10.2
49 | TAATTTTTTTAAGAGAGTACATGACTCAACAGTTTA [XGTACX_site3103] | 8.76
50 | GTAATACCCAAACACACACACATACCCATATATATA [CACACA_site5510] | 10
